# This is a sample that favours compounds with a hit; in the whole collection about 2.4% have one here.
# POLK inh = inhibitors of human DNA polymerase kappa; Q9UBT6; purified Pol kappa, fluorescent DNA synthesis assay, 10 min; Potency, µM (top dose mostly 107 µM), without a hit: top-dose activity, negative = inhibition, most hits filed as inhibitors; 0.53% of 400,000 active; also: % is scaled to controls: 0 for no effect and ±100 for the full control effect
#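 Activity was followed as the change in fluorescence between reads at 0 and 10 min after starting the reaction with 50 nM substrate. Beforehand, 10 nM polymerase had been preincubated with compound for 15 min at room temperature.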
# GCN5L2 inh = blocks human GCN5L2 histone acetyltransferase; 0.21% of 390,000 active; GCN5L2 HAT assay, ThioGlo1 CoA-SH fluorescence; Potency, µM (highest dose often 58.9 µM), for inactives: at the top dose activity change, negative = inhibition, usual class: inhibitors; also: % is scaled to controls: 0 for no effect and ±100 for the full control effect
#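 qHTS, 1536-well. 20nM enzyme, pH 7.5 HEPES/EDTA/Tween-20 buffer; 15 min compound preinc., RT. Start: 75uM H3(1-25), 70uM AcCoA, 50uM ThioGlo1. Read Ex340/Em540 at t=0 (autofluorescence flag) and t=20 min.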
# Pol eta inh = blocks human DNA polymerase eta activity; Potency, µM (titrated, usually from 114 µM), inactives show top-dose activity change, negative = inhibition, actives largely listed as inhibitors; 1.2% of 390,000 active; recombinant Pol eta, fluorescent DNA replication assay; Q9Y253; also: % is scaled to controls: 0 for no effect and ±100 for the full control effect
#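 Fluorescent replication assay: 50 nM final substrate added after a 15 min room-temperature compound preincubation with 10 nM enzyme. Signal taken at 0 min and again at 10 min.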
# GLS inh = glutaminase GLS (human) inhibition; GLS enzymatic activity, qHTS titration; Potency, µM (doses to about 45.5 µM), for inactives: at the top dose activity change, negative = inhibition, actives largely listed as inhibitors; 0.21% of 410,000 active; also: % is scaled to controls: 0 for no effect and ±100 for the full control effect
# Target sequence (O94925 whole entry, looked up): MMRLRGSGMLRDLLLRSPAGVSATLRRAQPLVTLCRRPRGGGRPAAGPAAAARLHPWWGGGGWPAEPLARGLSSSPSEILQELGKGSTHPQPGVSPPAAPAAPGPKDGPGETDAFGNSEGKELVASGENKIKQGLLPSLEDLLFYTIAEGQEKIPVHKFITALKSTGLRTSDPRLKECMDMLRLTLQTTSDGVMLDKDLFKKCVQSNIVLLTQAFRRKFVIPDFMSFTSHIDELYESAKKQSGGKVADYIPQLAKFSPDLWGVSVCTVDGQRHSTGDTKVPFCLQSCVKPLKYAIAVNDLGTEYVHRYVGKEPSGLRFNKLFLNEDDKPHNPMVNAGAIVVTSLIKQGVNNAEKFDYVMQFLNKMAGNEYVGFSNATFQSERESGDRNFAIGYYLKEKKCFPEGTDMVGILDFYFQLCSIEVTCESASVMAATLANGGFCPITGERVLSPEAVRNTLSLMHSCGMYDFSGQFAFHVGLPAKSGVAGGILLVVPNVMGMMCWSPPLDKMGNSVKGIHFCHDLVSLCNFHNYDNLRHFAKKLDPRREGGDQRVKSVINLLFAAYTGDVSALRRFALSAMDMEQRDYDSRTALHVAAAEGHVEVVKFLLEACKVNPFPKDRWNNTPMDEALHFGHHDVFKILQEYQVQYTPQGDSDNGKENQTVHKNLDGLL
#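 Enzyme dispensed in phosphate buffer (45 mM, pH 8.2, 0.02% Tween-20), compounds pinned in, then 1 mM L-glutamine solution and the glutamate oxidase–HRP–Amplex Red mix added; fluorescence read immediately and again after 30 min at room temperature.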
# POLB inh = blocks human DNA polymerase beta activity; P06746; Pol beta primer extension/strand displacement, fluorescence kinetic; Potency, µM (titrated, usually from 114 µM), inactives show at the top dose activity change, negative = inhibition, hits mostly inhibitors; 1.3% of 340,000 active; also: % is scaled to controls: 0 for no effect and ±100 for the full control effect
#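 10 nM enzyme + cpd, 15 min RT; start with substrate 50 nM final; read 0 min and after 10 min RT. Corrected, normalized data; 4-parameter Hill curve fit.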
# Pol iota inh = DNA polymerase iota (human) inhibition. Pol iota fluorescent replication assay, 10 min. 1% of 390,000 active. Potency, µM (series often up to 115 µM), for the others: at the top dose activity, negative = inhibition, hits mostly inhibitors. AID 588590
#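 Pol iota at 10 nM preincubated 15 min with compounds at room temperature; reaction started with fluorescent substrate, 50 nM final. Fluorescence read kinetically at 0 and 10 min; buffer-only wells as negative control.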
# * marks the source's active call; other numbers are inactive results; u = inconclusive; x = no result given; ! = not active in a repeat; [ ] = another dose, or the depositor's remark. Calls follow the shape of the dose curve; as a rule, active = well fitted inhibition curve with a large enough effect; inconclusive = small, poorly fitted or top-dose-only effect, or another doubt; inactive = no such curve, though single readings can be large or run the other way. Potency is read from the fitted curve at half-maximal effect.
SMILES,POLK inh,GCN5L2 inh,Pol eta inh,GLS inh,POLB inh,Pol iota inh
O=C(O)c1ccc(Cn2ccc3ccccc32)o1,-9.5%,0.4%,44.7µM*,u,u,9.6%
COc1ccc(-c2onc(C)c2C)cc1S(=O)(=O)NCc1ccco1,-4.4%,-2.9%,-13.1%,8.0%,-0.7%,2.3%
COc1cccc(NC(=O)CN(C)CC(=O)NCc2ccco2)c1,-1.7%,0.7%,-4.4%,-0.4%,x,12.7%
Cc1ccc(C)c(N(CC(=O)NCCSCc2ccco2)S(C)(=O)=O)c1,79.4µM*,-14.2%,22.4µM*,23.9%,28.2µM*,u
COc1ccc2nc(N3CCCCC3)c(/C=C3\SC(=S)NC3=O)cc2c1,8.3%,-21.4%,35.5µM*,-3.1%,-21.1%,-10.9%
CCOC(=O)c1sc2ncn(C(C)C(=O)OCC)c(=O)c2c1C (stereo unspecified),5.9%,-1.1%,-19.3%,-1.4%,12.0%,-2.3%
CCCn1c(/N=C/c2ccccc2O)nc2ccccc21,-0.3%,u,u,24.2%,54.4%,0.5%
Nc1nc(SCc2ccc([N+](=O)[O-])cc2)c2ncn([C@@H]3O[C@H](CO)[C@H](O)[C@H]3O)c2n1,x,x,-0.1%[57.1 µM],x,-3.2%[57.1 µM],-6.2%[58.9 µM]
Cc1cc(C)c(S(=O)(=O)/N=C2/C=C(SCC(=O)O)C(=O)c3ccccc32)cc1C,-13.7%,-29.0%,20µM*,-17.2%,u,6.31µM*
C#CCNC(=O)C1=C[C@H](c2ccc(C#C)cc2)C[C@H](OCc2ccc(CO)cc2)O1,u,x,44.7µM*,2.3%,x,u
O=C(CSCc1c(F)cccc1Cl)NCc1ccco1,-5.3%,-30.9%,-11.0%,-8.3%,6.7%,-12.9%
N#Cc1ccc(CSc2nnc(NC(=O)C3CC(=O)N(c4ccc5c(c4)OCCO5)C3)s2)cc1 (stereo unspecified),0.7%,-5.9%,-13.2%,0.0%,8.91µM*,31.1%
O=C(NCCSCc1ccco1)c1ccc(=O)[nH]c1,-38.5%,-7.9%,-19.9%,4.7%,-7.0%,50.1µM*
COc1ccc(OC)c(C(Cc2ccnc3ccccc23)Cc2ccnc3ccccc23)c1,-6.1%,x,x,x,x,-1.9%
COc1ccc(Cc2nc3ccccc3n2CC(=O)N/N=C/c2ccc(O)cc2)cc1OC,-1.8%,-2.1%,-11.1%,26.5%,3.1%[57.1 µM],-0.1%
Cc1ccc(CSc2nnc(SCC(=O)N/N=C/C=C/c3ccco3)s2)cc1,u,-18.5%,u,12.3%,22.4µM*,u
C[C@H](C(=O)O)c1cccc(C(=O)c2ccccc2)c1,11.2µM*!,0.7%,-18.0%,-6.8%,x,14.6%
CCN(CC)CCn1c2ccccc2c2cnc(N)c(C#N)c21,u,-1.6%,u,24.3%,14.1µM*,u
Cc1cccc(NC(=O)CNC(=O)c2ccc3nc[nH]c3c2)c1C,u,-3.5%,12.6µM*,1.1%,x,u
Cc1ccc(-c2nc(CS(=O)(=O)CC(=O)N3CCN(c4cccc(C)c4C)CC3)c(C)o2)cc1,-3.5%,-3.3%,-12.9%,6.7%,1.7%,-5.0%
Cc1nn(-c2ccccc2)c2nc(N)c(C#N)c(-c3ccc(O)c(O)c3)c12,-3.4%,u,50.1µM*,18.1%,u,u
CCOc1c2ccc(C(=O)NCc3ccco3)cc2nn1CCOC,-12.1%,28.2µM*,13.4%,-15.0%,3.8%,14.7%
CCOC(=O)c1cc(-c2ccco2)nc2c1c(C)nn2-c1ccccc1,-6.1%,-22.8%,u,0.8%,44.7µM*,15.1%
FC(F)c1nc2ccccc2[nH]1,-4.6%,-5.5%,0.3%,-8.7%,50.1µM*,24.2%
O=C(N/N=C/c1c(O)ccc2ccccc12)Nc1ccccc1,5.4%,x,-9.4%,2.1%,x,4.6%
SMILES,POLK inh,GCN5L2 inh,Pol eta inh,GLS inh,POLB inh,Pol iota inh
COc1ccccc1CCNC(=O)C(=O)NCC(c1ccco1)S(=O)(=O)c1ccccc1 (stereo unspecified),-2.0%[60.1 µM],-6.3%,-7.9%,-7.5%,0.4%,-8.0%
O=C(/C=C/c1ccc(O)c(O)c1)O[C@H]1C[C@@](O)(C(=O)O)CC(O)C1O (stereo partly specified),-10.5%[60.1 µM],-15.6%,x,x,x,x
COc1ccc(/C=N/Nc2nncn2N)cc1Br,-1.2%,-1.8%,-26.3%,u,-3.6%,8.91µM*
CCCCCCCCN1[C@@H](CC(C)=O)c2ccc(/C=C/C(C)=O)cc2S1(=O)=O,13.7%,x,x,x,x,u
CC1(C)CCc2cc(O)ccc2O1,1.8%,x,x,x,x,0.7%
CC(C)N(c1ccc(C=O)cc1)C(C)C,-3.0%,x,x,x,x,17.6%
CCCN1C(C(=O)c2ccccc2)=C(OC(=O)c2ccc(C)cc2)c2ccccc2S1(=O)=O,13.3%,-6.2%,-15.8%,2.5%,-1.4%,31.1%
Cc1[nH]n(-c2ccccc2)c(=O)c1C=Nc1cnc2ccccc2c1,-1.5%,-2.6%,u,-4.1%,u,u
Cc1ccc2c(=O)c3ccccc3n(CCCN)c2c1C,7.94µM*!,u,x,x,x,x
O=C1c2ccccc2NC(c2ccc(O)cc2)N1Cc1ccco1 (stereo unspecified),-7.9%,-13.7%,-1.7%,13.5%,8.7%,7.4%
Cc1ccc(C)c(N2CCN(C(=O)c3cnc4c(-c5ccccc5)c(C)nn4c3C)CC2)c1,0.0%,-24.5%,-8.2%,9.2%,12.9%,5.6%
O=c1c(Cl)c(Cl)cnn1Cc1nnc(-c2ccccc2Br)o1,-16.9%,-13.3%,79.4µM*,8.3%,39.8µM*,u
O=C(/C=C/c1ccco1)Nc1cccnc1Cl,-26.1%,-0.8%,u,-21.0%,-0.4%,u
Cc1ccc(-c2cc(-c3ccccc3)nc(N)c2C#N)o1,-11.6%,-3.3%,-16.4%,0.1%,8.6%,44.2%
CCCc1cc(=O)[nH]c(-n2[nH]c3c(c2=O)CCCC3)n1,-16.8%,-16.7%,-13.9%,-21.6%,11.8%,15.8µM*
N#Cc1ccc(OCC(=O)Nc2nc(-c3cccnc3)cs2)cc1,-20.0%,-15.9%,50.1µM*,0.0%,x,u
Cc1ccc(OCC(=O)Nc2sc3c(c2C#N)CC(C)(C)NC3(C)C)cc1,-6.7%,-5.4%,-3.9%,9.4%,-16.6%,133.2%
O=C(N/N=C/c1ccc([N+](=O)[O-])o1)c1ccccc1NS(=O)(=O)c1cccs1,-25.3%,-4.4%,56.2µM*,0.4%,u,39.8µM*
COc1cccc(NS(=O)(=O)c2ccc3c(c2)CCCN3C(C)=O)c1,-6.1%,-0.9%,5.0%,8.6%,79.4µM*,-33.7%
CCC(=O)Nc1nnc(Sc2ccc(N(C)C)cc2)s1,-8.6%,-5.0%,-3.9%,25.6%,50.1µM*,u
Cc1cc(NS(=O)(=O)c2ccc(NC(=O)CCCOc3ccccc3C)cc2)nc(C)n1,-21.4%,-7.0%,79.4µM*,-21.0%,-13.2%,10µM*
CCNc1ncc2nc(-c3ccc(F)cc3)c(=O)n(-c3ccc(OC)cc3)c2n1,-0.4%[60.1 µM],-14.8%,x,x,x,x
